Data reported in PubChem BioAssay AID504660 (National Center for Advancing Translational Sciences (NCATS), 2011).
About 3,700 (1%) of roughly 360,000 compounds were called active. This excerpt belongs to a sample that is enriched for actives. A number with no mark means an inactive call. Cut-off read from the data, not from the text of the source: active = activation above about 30%; inactive = the rest.

What follows are compounds tested against D(1A) dopamine receptor (Homo sapiens) (UniProt P21728) (assay: Allosteric Agonists of the Human D1 Dopamine Receptor: qHTS). Settings: HEK293 T-REx D1 cells, calcium flux, agonist mode; at 2 µM; stronger effect = higher value.
How it was run: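 Inducible HEK293 T-REx D1 cells, force-coupled to calcium signalling, were plated at 4000 cells/well with tetracycline and held overnight at 30 C. After no-wash calcium dye loading, compound-evoked calcium rise over 180 s flagged agonists.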
Note: 0% is about no effect.

D(1A) dopamine receptor (Homo sapiens), sequence (P21728 whole entry, looked up): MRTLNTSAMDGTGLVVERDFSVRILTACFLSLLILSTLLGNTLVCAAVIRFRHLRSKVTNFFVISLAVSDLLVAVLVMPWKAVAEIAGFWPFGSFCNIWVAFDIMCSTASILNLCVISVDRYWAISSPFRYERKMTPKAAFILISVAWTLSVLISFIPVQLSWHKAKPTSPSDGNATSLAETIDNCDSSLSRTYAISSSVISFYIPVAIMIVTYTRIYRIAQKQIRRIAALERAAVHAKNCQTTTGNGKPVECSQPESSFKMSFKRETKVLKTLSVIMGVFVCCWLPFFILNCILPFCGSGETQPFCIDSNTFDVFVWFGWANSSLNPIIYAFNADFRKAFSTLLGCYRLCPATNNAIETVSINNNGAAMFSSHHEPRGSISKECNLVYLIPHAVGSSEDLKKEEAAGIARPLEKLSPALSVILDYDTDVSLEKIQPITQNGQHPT

Row | SMILES | activation
1 | Cc1ccc(NC(=O)NC(C)c2c(-n3cccc3)sc(C)c2C)c(C)c1 (configuration not stated) | -1.09%
2 | Cc1ccc(CN2CCC(CNC(=O)c3cnn(-c4ccc(C)cc4)c3C3CCN(C(=O)OC(C)(C)C)CC3)CC2)cc1 | 33.1% (active)
3 | Cc1cc(C)cc(NC(=O)C2CCCN2S(=O)(=O)c2cccc3cccnc23)c1 (configuration not stated) | 34.7% (active)
4 | Cc1cc(C)c2oc(-c3cccc(NC(=O)c4cccc(F)c4)c3C)nc2c1 | 1.24%
5 | CCOc1ccc(Cn2nnc(C(=O)Nc3ccc(OC)cc3OC)c2N)cc1 | 6.39%
6 | CCCn1c(C)cc(/C=C(\C#N)C(=O)OCC(=O)N(C)c2c(N)n(Cc3ccccc3)c(=O)[nH]c2=O)c1C | 1.98%
7 | COc1ccc(Nc2cc(C(=O)NCCCN(C)c3ccccc3)c3ccccc3n2)c(OC)c1 | 1.01%
8 | Cc1nc(-c2ccc(Cl)cc2)sc1C1(C)CC(c2ccccc2F)=NO1 (configuration not stated) | 6.23%
9 | CSCCC(NC(=O)COc1ccccc1)C(=O)OCCOc1ccc(Br)cc1 (configuration not stated) | 30.8% (active)
10 | COc1ccccc1-c1noc(CSc2nnc(-c3ccccc3)n2-c2ccc(C)c(C)c2)n1 | 0.886%
11 | COc1ccc(Cl)cc1S(=O)(=O)N1CCC(O)(c2ccc(Cl)cc2)CC1 | 4.61%
12 | Cc1cccc(NC(=S)NCCc2ccc(F)cc2)c1C | 0.43%
13 | COc1cccc(CNCCSc2nnnn2C)c1OCc1ccccc1Cl | 4.2%
14 | CCOC(=O)c1ccc(NC(=O)C2CC(=O)N(c3ccc(C(C)C)cc3)C2)cc1 (configuration not stated) | 0.0656%
15 | COc1ccc(N2CCN(C(=O)[C@@H](NC(=O)c3cc(OC)cc(OC)c3)C(C)C)CC2)cc1 | -0.0979%
16 | CCOc1ccc(-n2c(C)nc3c(cnn3-c3ccc(C)cc3)c2=O)cc1 | 0.209%
17 | CC1(c2ccc(Cl)cc2Cl)NC(=O)N(CC(=O)Nc2cccnc2Cl)C1=O (configuration not stated) | 3.86%
18 | Cn1nnnc1SCCNCc1ccc(Cl)c(Cl)c1 | -0.329%
19 | Cc1ccc2c(=O)cc(C(=O)Nc3sc4c(c3C(=O)NCc3cccnc3)CCCC4)oc2c1 | 1.62%
20 | Cc1nn(CCOc2ccccc2)c(=O)n1-c1ccccc1F | 1.91%
21 | O=[S+]([O-])(c1ccc(OC(F)(F)F)cc1)N1CCN([S+](=O)([O-])c2ccc3c(c2)OCCO3)CC1 | 4.97%
22 | CCCCCCCCCCOC(=O)Cn1c(COc2cccc(OC)c2)[n+](C)c2ccccc21 | 116% (active)
23 | O=C(c1ccc2c(c1)N(Cc1ccccc1)C(=O)c1ccccc1S2(=O)=O)N1CCCC1 | 0.455%
24 | Cc1cc(C)c(S(=O)(=O)N2CCC(C(=O)OCc3c(C)noc3C)CC2)c(C)c1 | 45.3% (active)
25 | N#C/C(=C/c1ccc(N2CCOCC2)o1)C(=O)N1CCOCC1 | 51.4% (active)
26 | CCc1ccccc1NC(=O)Cn1c(=O)n(CC2CCC(C(=O)NCCc3ccccc3)CC2)c(=O)c2ccccc21 (configuration not stated) | -1.58%
27 | COc1ccc(C(CNCC(=O)Nc2ccccc2F)N(C)C)cc1 (configuration not stated) | 0.114%
